Read-out in assay [1]: Interleukin-1 alpha (IL1a), IL1A (gene 3552)
Put plainly: BSK_KF3CT_IL1a: BioMAP Diversity Plus: KF3CT Assay for Interleukin-1 alpha (IL1a) Biomarker Activity (AID 2283070). The settings on record: primary human keratinocytes with fibroblasts; actives raise or lower the signal. In short, it runs like this:
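Chemicals were dosed onto co-cultured human keratinocytes and foreskin fibroblasts, IL-1a was quantified by ELISA at 24 h, and activity was fitted in both directions relative to DMSO controls.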

Read-out in assay [2]: TIMP metallopeptidase inhibitor 2 (TIMP2), TIMP2 (gene 7077)
Nature of the assay: BSK_KF3CT_TIMP2: BioMAP Diversity Plus: KF3CT Assay for TIMP metallopeptidase inhibitor 2 (TIMP2) Biomarker Activity (AID 2283071). The note with it: primary human keratinocytes with fibroblasts; actives raise or lower the signal. In a few lines:
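Cells: human keratinocytes co-cultured with foreskin fibroblasts. Treat with chemical, 24 h. Measure TIMP-2 by ELISA; fit curves bidirectionally vs DMSO baseline.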

Read-out in assay [3]: Transforming growth factor beta 1 (TGFb1), TGFB1 (gene 7040)
Nature of the assay: BSK_KF3CT_TGFb1: BioMAP Diversity Plus: KF3CT Assay for Transforming growth factor beta 1 (TGFb1) Biomarker Activity (AID 2283072). The note with it: primary human keratinocytes with fibroblasts; actives raise or lower the signal. In short, it runs like this: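 Primary human skin cells (keratinocytes, foreskin fibroblasts) were co-cultured, exposed to test chemical and sampled at 24 h. TGF-b1 levels were measured by ELISA and fitted bidirectionally relative to DMSO.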

Read-out in assay [4]: C-C motif chemokine 2 (Homo sapiens) (UniProt P13500)
Nature of the assay: BSK_KF3CT_MCP1: BioMAP Diversity Plus: KF3CT Assay for Monocyte Chemoattractant Protein 1 (MCP1/CCL2) Biomarker Activity (AID 2283073). The settings on record: primary human keratinocytes with fibroblasts; actives raise or lower the signal. In short, it runs like this:
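ELISA readout of MCP-1 after 24 h chemical dosing of a human skin primary co-culture of keratinocytes and foreskin fibroblasts. Activity was fitted in both directions against DMSO.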

Read-out in assay [5]: Matrix Metallopeptidase 9 (MMP9), MMP9 (gene 4318)
Nature of the assay: BSK_KF3CT_MMP9: BioMAP Diversity Plus: KF3CT Assay for Matrix Metallopeptidase 9 (MMP9) Biomarker Activity (AID 2283074).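 For AC50: MMP9 protein level quantified by ELISA in the co-culture.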 The settings on record: primary human keratinocytes with fibroblasts; actives raise or lower the signal. In a few lines: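 Human keratinocyte/foreskin fibroblast co-culture; compound added; 24 h; MMP-9 by ELISA; bidirectional fit vs DMSO baseline.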

Read-out in assay [6]: CD40, CD40 (gene 958)
Put plainly: BSK_LPS_CD40: BioMAP Diversity Plus: LPS Assay for CD40 Biomarker Activity (AID 2283076). The note with it: primary human HUVEC with PBMC; actives raise or lower the signal. In short, it runs like this:
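Cells were dosed, incubated 24 h, then assayed for CD40 by ELISA. Gain or loss of signal was analysed relative to DMSO controls. The culture paired human umbilical vein endothelium with peripheral blood mononuclear cells.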

Read-out in assay [7]: E-selectin (Homo sapiens) (UniProt P16581)
Nature of the assay: BSK_LPS_Eselectin: BioMAP Diversity Plus: LPS Assay for Eselectin Biomarker Activity (AID 2283077). The note with it: primary human HUVEC with PBMC; actives raise or lower the signal. In short, it runs like this: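 Primary human vascular co-culture (endothelium plus PBMC) was dosed with chemical, then E-selectin quantified by ELISA at 24 h. Endpoint values derive from bidirectional curve fitting relative to DMSO.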

Read-out in assay [8]: Interleukin-8 (IL8), CXCL8 (gene 3576)
Put plainly: BSK_LPS_IL8: BioMAP Diversity Plus: LPS Assay for Interleukin-8 (IL8) Biomarker Activity (AID 2283078). The note with it: primary human HUVEC with PBMC; actives raise or lower the signal. In a few lines: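 Readout is IL-8 by ELISA, taken 24 h after compounds were added to LPS-stimulated endothelial/PBMC co-cultures. Both increases and decreases relative to DMSO control were scored through bidirectional fitting.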

Assay [9] is described as follows: BSK_LPS_SRB: Viability Assessment in the BioMAP Diversity Plus: LPS Assay (AID 2283079).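 Note: total protein by sulforhodamine B absorbance as a cytotoxicity measure; measured one day after compound addition; fitted in both directions against DMSO so loss or gain of signal counts.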 The note with it: primary human HUVEC with PBMC. In a few lines: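 Readout is SRB absorbance at 560 nm (0.1% stain, TCA-fixed parallel cultures) as a total-protein cytotoxicity measure. Cells: primary human umbilical vein endothelium plus peripheral blood mononuclear cells, 24 h after chemical exposure; DMSO served as baseline.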

Read-out in assay [10]: Interleukin-1 alpha (IL1a), IL1A (gene 3552)
Nature of the assay: BSK_LPS_IL1a: BioMAP Diversity Plus: LPS Assay for Interleukin-1 alpha (IL1a) Biomarker Activity (AID 2283080). The settings on record: primary human HUVEC with PBMC; actives raise or lower the signal. In a few lines: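 ELISA read-out of IL-1 alpha from a human primary vascular co-culture (endothelium plus PBMC) under LPS, sampled 24 hours post-dosing. Activity was fitted in both directions relative to DMSO controls.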

Read-out in assay [11]: Monocyte Chemoattractant Protein-1 (MCP1), CCL2 (gene 6347)
Put plainly: BSK_LPS_MCP1: BioMAP Diversity Plus: LPS Assay for Monocyte Chemoattractant Protein-1 (MCP1) Biomarker Activity (AID 2283081).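 For AC50: secreted MCP-1 protein quantified by ELISA in culture supernatant.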 The note with it: primary human HUVEC with PBMC; actives raise or lower the signal. In short, it runs like this:
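Human endothelial–PBMC co-cultures were dosed with chemical, then LPS-driven MCP-1 levels were quantified by ELISA at 24 h. Activity in either direction was fitted versus DMSO negative control.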

The nature of assay [12]: BSK_LPS_PGE2: BioMAP Diversity Plus: LPS Assay for Prostaglandin E2 (PGE2) Biomarker Activity (AID 2283082). The settings on record: primary human HUVEC with PBMC; actives raise or lower the signal. In short, it runs like this:
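LPS-activated HUVEC/PBMC co-culture; cmpd dosed, 24 h; PGE2 by ELISA; bidirectional fit vs DMSO; SRB (0.1%, TCA-fixed, 560 nm) in parallel plates for overt cytotox.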

Read-out in assay [13]: Macrophage colony-stimulating factor (MCSF), CSF1 (gene 1435)
Put plainly: BSK_LPS_MCSF: BioMAP Diversity Plus: LPS Assay for Macrophage colony-stimulating factor (MCSF) Biomarker Activity (AID 2283083). The settings on record: primary human HUVEC with PBMC; actives raise or lower the signal. In a few lines:
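ELISA readout of M-CSF after 24 h compound exposure in a human endothelial/PBMC co-culture. Activity, in either direction, is fitted relative to DMSO vehicle.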

Read-out in assay [14]: Tissue Factor, F3 (gene 2152)
Nature of the assay: BSK_LPS_TissueFactor: BioMAP Diversity Plus: LPS Assay for Tissue Factor Biomarker Activity (AID 2283084). The note with it: primary human HUVEC with PBMC; actives raise or lower the signal. In short, it runs like this:
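ELISA signal for cell-surface Tissue Factor (CD142) was read 24 h after compound dosing of an LPS-stimulated human endothelial–PBMC primary co-culture. Gain or loss of signal was scored relative to DMSO.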

Read-out in assay [15]: Tumor necrosis factor (Homo sapiens) (UniProt P01375)
Put plainly: BSK_LPS_TNFa: BioMAP Diversity Plus: LPS Assay for Tumour Necrosis Factor alpha (TNFa) Biomarker Activity (AID 2283085). The note with it: primary human HUVEC with PBMC; actives raise or lower the signal. In short, it runs like this: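 Read-out is ELISA of TNFa in primary human endothelial cell–PBMC co-cultures at 24 h after compound. Activity in either direction was fitted against DMSO.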

Read-out in assay [16]: Vascular cell adhesion molecule 1 (VCAM1), VCAM1 (gene 7412)
Nature of the assay: BSK_LPS_VCAM1: BioMAP Diversity Plus: LPS Assay for Vascular cell adhesion molecule 1 (VCAM1) Biomarker Activity (AID 2283086). The note with it: primary human HUVEC with PBMC; actives raise or lower the signal. In short, it runs like this:
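HUVEC + PBMC co-culture, LPS system; compound 24 h; VCAM-1 by ELISA; bidirectional fit vs DMSO control; parallel SRB (0.1%, TCA-fixed, 560 nm) for cytotoxicity.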

Read-out in assay [17]: CD38, CD38 (gene 952)
Put plainly: BSK_SAg_CD38: BioMAP Diversity Plus: SAg Assay for CD38 Biomarker Activity (AID 2283087). The note with it: primary human HUVEC with PBMC; actives raise or lower the signal. In a few lines:
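Human HUVEC plus PBMC co-culture stimulated with superantigen; CD38 measured by ELISA 24 h after chemical dosing. Fluorescence read-out, bidirectional fit against DMSO; cytotoxicity tracked in parallel by SRB and Alamar Blue.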

Read-out in assay [18]: CD40, CD40 (gene 958)
Put plainly: BSK_SAg_CD40: BioMAP Diversity Plus: SAg Assay for CD40 Biomarker Activity (AID 2283088). The settings on record: primary human HUVEC with PBMC; actives raise or lower the signal. In a few lines:
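Compounds were dosed onto a human primary endothelial–PBMC co-culture, and after 24 h CD40 was quantified by ELISA using a fluorescence signal. Activity in either direction was fitted relative to DMSO.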

Read-out in assay [19]: CD69, CD69 (gene 969)
Put plainly: BSK_SAg_CD69: BioMAP Diversity Plus: SAg Assay for CD69 Biomarker Activity (AID 2283089).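 For AC50: cell surface CD69 protein quantified by ELISA with fluorescence detection.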 The settings on record: primary human HUVEC with PBMC; actives raise or lower the signal. In a few lines: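 Endothelial/PBMC co-culture; chemical added; 24 h incubation; CD69 ELISA with fluorescence detection; bidirectional fit vs DMSO.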

SMILES strings stand for the structures. Active and inactive are the calls of the source. Rule for the calls: active = hit-call score of the fitted dose curve at least 0.9, where 1 is the maximum; inactive = score below 0.9.

Chain of E-selectin (Homo sapiens) (P16581 whole entry, looked up): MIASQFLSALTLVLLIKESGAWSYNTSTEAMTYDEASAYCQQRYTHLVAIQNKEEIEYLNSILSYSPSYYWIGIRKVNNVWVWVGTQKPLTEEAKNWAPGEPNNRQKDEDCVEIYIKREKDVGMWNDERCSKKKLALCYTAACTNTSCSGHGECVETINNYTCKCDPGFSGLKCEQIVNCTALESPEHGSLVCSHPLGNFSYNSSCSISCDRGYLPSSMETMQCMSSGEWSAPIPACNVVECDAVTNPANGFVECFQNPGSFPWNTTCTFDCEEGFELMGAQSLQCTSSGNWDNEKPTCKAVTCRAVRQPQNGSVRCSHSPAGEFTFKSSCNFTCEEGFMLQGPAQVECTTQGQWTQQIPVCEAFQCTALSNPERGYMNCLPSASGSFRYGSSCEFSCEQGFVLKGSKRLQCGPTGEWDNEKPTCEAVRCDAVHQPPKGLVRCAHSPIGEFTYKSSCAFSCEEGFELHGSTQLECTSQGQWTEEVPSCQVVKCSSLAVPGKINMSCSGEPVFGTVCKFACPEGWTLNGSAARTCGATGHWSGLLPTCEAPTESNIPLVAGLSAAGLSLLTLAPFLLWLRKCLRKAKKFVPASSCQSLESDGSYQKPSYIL
Chain of Tumor necrosis factor (Homo sapiens) (P01375 whole entry, looked up): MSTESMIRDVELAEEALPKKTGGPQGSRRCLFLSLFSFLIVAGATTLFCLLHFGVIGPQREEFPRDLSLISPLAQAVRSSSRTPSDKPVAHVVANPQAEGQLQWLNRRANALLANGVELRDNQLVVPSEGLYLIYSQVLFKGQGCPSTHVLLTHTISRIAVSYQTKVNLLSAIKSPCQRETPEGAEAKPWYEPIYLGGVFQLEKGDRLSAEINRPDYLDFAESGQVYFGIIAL

With `CCN(CC)c1ccc(C=O)cc1`, the outcome in assay [1], in assay [2], in [3], in [4], in assay [5] and in assay [6] was inactive. Moreover, the outcome in assay [7], in assay [8], in [9], in assay [10], in assay [11] and in [12] was inactive. The outcome in [13], in assay [14], in assay [15], in assay [16], in assay [17] and in assay [18] was inactive. The result in [19] was inactive.
As for `CCN(CC)c1ccc(N=Nc2ccccc2)cc1`, the result in [1], in [2], in [3], in assay [4], in [7] and in [12] was inactive. Moreover, the result in assay [14], in [15] and in assay [16] was inactive. The AC50 (in general, the concentration giving half of the maximal activity seen) is 9.24 µM (active) in assay [5]; 28.6 µM (active) in [6]; 20 µM (active) in [8]; 29.6 µM (active) in assay [9]; 34.4 µM (active) in [10]; 31.9 µM (active) in assay [11]. The AC50 was 20 µM (active) in assay [13], 27.5 µM (active) in assay [17], 14.2 µM (active) in [18] and 14.3 µM (active) in [19].
As to `Cc1cnccn1`, the result in [1], in assay [2], in assay [3], in assay [4], in [5] and in [6] was inactive. The result in assay [7], in [8], in assay [9], in [10], in assay [11] and in assay [12] was inactive. In addition, the outcome in assay [13], in assay [14], in assay [15], in [16], in assay [17] and in assay [18] was inactive. Also, the outcome in [19] was inactive.

These data come from PubChem BioAssay (EPA / NIEHS).
